Results with a measured potency or affinity are listed apart. Records with an inconclusive call do not appear. Calls of active or inactive are those of the source. The rule behind the calls is not given here.

The test deals with DNA topoisomerase I (Yersinia pestis CO92) (UniProt A0A2S9PM60). As to the kind of experiment: Y. pestis Topo-I inhibitors, cleavage product readout, dose response, biochemical, Y. pestis CO92, cherry-pick (AID 588525). The conditions noted are these: purified Y. pestis Topo-I, plate reader; series mostly up to 38 µM; activity (cleavage complex accumulation): at the top concentration.
DNA topoisomerase I (Yersinia pestis CO92), sequence (A0A2S9PM60 1-871): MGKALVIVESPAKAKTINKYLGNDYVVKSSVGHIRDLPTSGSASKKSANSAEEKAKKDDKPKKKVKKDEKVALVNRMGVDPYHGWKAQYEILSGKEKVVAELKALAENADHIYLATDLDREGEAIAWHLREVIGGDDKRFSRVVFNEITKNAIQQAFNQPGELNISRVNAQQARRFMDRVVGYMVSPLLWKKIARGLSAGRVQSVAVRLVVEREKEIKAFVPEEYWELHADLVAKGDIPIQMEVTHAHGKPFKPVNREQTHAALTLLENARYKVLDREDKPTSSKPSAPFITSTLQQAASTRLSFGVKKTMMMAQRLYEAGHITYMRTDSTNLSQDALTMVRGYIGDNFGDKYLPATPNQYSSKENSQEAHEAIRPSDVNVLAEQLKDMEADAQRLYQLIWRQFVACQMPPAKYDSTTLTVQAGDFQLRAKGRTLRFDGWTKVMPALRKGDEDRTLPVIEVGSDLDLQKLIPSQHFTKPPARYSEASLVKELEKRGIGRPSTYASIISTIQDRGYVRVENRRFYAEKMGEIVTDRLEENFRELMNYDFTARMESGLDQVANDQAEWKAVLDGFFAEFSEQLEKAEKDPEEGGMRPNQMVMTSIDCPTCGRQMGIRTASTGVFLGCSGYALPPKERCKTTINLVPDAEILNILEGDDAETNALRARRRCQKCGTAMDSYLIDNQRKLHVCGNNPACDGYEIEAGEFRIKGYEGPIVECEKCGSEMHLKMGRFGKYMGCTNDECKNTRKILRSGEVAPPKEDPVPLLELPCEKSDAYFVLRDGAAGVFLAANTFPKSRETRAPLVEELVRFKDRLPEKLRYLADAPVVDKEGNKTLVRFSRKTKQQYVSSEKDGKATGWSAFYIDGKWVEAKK
Turning to `CSc1ccccc1NC(=O)COC(=O)c1ccccc1Cc1ccccc1`, the “activity (cleavage complex accumulation)” value is 37.9% (inactive).

Turning to `CCCCC(CC)COC(=O)c1ccccc1C(=O)OCC(CC)CCCC` (stereo unspecified), the “activity (cleavage complex accumulation)” value was 20.7% (inactive).

With `CCCCCCCCN1[C@@H](CC(C)=O)c2cc(C(F)(F)F)ccc2S1(=O)=O`, the “activity (cleavage complex accumulation)” value was 24.3% [at 10 µM] (inactive).

In the case of `COC(=O)c1ccc(C2C(Oc3ccc(OC)cc3)C(=O)N2CCc2ccc(F)cc2)cc1` (stereo unspecified), the “activity (cleavage complex accumulation)” value was 19.9% [at 19.5 µM] (inactive).

As to `O=C(NCCn1cc(SCc2ccccc2)c2ccccc21)c1ccccc1F`, the activity (cleavage complex accumulation) is 26.2% [at 5 µM] (inactive).

For the compound `O=C(COc1c(Cl)cccc1Cl)Nc1ccccc1N1CCCC1`, the “activity (cleavage complex accumulation)” value is 16.1% (inactive).

The values above are taken from PubChem BioAssay AID588525 (Broad Institute, 2011).
